The full list was thinned out, with hits kept by preference.
Menin MLL FP TR: inhibitors of human menin-MLL interaction, mutant MLL peptide; O00255; Menin + Texas Red MLL mutant peptide, fluorescence polarization; Potency, µM (top dose mostly 61.6 µM), most hits filed as inhibitors; 270,000 compounds, 0.23% hits; active = well fitted inhibition curve with a large enough effect in the polarisation, with a control signal flat, not every such curve was filed as active; inconclusive = small, poorly fitted or top-dose-only effect, or effect the other way, or a change in a side signal; inactive = no such curve, though single readings can be large or run the other way; the % refers to the polarisation
MLL CXXC-DNA inh: inhibitors of human MLL CXXC domain-DNA interaction | Q03164 | MLL-CXXC / FITC-HOXA9 DNA fluorescence polarization | Potency, µM (series often up to 115 µM), most hits filed as inhibitors | 290,000 compounds, 0.037% hits; active = well fitted inhibition curve with a large enough effect in the polarisation, with a control signal flat, not every such curve was filed as active; inconclusive = small, poorly fitted or top-dose-only effect, or effect the other way, or a change in a side signal; inactive = no such curve, though single readings can be large or run the other way; the % refers to the polarisation
Target sequence (Q03164 whole entry, looked up, the tested form may be a part): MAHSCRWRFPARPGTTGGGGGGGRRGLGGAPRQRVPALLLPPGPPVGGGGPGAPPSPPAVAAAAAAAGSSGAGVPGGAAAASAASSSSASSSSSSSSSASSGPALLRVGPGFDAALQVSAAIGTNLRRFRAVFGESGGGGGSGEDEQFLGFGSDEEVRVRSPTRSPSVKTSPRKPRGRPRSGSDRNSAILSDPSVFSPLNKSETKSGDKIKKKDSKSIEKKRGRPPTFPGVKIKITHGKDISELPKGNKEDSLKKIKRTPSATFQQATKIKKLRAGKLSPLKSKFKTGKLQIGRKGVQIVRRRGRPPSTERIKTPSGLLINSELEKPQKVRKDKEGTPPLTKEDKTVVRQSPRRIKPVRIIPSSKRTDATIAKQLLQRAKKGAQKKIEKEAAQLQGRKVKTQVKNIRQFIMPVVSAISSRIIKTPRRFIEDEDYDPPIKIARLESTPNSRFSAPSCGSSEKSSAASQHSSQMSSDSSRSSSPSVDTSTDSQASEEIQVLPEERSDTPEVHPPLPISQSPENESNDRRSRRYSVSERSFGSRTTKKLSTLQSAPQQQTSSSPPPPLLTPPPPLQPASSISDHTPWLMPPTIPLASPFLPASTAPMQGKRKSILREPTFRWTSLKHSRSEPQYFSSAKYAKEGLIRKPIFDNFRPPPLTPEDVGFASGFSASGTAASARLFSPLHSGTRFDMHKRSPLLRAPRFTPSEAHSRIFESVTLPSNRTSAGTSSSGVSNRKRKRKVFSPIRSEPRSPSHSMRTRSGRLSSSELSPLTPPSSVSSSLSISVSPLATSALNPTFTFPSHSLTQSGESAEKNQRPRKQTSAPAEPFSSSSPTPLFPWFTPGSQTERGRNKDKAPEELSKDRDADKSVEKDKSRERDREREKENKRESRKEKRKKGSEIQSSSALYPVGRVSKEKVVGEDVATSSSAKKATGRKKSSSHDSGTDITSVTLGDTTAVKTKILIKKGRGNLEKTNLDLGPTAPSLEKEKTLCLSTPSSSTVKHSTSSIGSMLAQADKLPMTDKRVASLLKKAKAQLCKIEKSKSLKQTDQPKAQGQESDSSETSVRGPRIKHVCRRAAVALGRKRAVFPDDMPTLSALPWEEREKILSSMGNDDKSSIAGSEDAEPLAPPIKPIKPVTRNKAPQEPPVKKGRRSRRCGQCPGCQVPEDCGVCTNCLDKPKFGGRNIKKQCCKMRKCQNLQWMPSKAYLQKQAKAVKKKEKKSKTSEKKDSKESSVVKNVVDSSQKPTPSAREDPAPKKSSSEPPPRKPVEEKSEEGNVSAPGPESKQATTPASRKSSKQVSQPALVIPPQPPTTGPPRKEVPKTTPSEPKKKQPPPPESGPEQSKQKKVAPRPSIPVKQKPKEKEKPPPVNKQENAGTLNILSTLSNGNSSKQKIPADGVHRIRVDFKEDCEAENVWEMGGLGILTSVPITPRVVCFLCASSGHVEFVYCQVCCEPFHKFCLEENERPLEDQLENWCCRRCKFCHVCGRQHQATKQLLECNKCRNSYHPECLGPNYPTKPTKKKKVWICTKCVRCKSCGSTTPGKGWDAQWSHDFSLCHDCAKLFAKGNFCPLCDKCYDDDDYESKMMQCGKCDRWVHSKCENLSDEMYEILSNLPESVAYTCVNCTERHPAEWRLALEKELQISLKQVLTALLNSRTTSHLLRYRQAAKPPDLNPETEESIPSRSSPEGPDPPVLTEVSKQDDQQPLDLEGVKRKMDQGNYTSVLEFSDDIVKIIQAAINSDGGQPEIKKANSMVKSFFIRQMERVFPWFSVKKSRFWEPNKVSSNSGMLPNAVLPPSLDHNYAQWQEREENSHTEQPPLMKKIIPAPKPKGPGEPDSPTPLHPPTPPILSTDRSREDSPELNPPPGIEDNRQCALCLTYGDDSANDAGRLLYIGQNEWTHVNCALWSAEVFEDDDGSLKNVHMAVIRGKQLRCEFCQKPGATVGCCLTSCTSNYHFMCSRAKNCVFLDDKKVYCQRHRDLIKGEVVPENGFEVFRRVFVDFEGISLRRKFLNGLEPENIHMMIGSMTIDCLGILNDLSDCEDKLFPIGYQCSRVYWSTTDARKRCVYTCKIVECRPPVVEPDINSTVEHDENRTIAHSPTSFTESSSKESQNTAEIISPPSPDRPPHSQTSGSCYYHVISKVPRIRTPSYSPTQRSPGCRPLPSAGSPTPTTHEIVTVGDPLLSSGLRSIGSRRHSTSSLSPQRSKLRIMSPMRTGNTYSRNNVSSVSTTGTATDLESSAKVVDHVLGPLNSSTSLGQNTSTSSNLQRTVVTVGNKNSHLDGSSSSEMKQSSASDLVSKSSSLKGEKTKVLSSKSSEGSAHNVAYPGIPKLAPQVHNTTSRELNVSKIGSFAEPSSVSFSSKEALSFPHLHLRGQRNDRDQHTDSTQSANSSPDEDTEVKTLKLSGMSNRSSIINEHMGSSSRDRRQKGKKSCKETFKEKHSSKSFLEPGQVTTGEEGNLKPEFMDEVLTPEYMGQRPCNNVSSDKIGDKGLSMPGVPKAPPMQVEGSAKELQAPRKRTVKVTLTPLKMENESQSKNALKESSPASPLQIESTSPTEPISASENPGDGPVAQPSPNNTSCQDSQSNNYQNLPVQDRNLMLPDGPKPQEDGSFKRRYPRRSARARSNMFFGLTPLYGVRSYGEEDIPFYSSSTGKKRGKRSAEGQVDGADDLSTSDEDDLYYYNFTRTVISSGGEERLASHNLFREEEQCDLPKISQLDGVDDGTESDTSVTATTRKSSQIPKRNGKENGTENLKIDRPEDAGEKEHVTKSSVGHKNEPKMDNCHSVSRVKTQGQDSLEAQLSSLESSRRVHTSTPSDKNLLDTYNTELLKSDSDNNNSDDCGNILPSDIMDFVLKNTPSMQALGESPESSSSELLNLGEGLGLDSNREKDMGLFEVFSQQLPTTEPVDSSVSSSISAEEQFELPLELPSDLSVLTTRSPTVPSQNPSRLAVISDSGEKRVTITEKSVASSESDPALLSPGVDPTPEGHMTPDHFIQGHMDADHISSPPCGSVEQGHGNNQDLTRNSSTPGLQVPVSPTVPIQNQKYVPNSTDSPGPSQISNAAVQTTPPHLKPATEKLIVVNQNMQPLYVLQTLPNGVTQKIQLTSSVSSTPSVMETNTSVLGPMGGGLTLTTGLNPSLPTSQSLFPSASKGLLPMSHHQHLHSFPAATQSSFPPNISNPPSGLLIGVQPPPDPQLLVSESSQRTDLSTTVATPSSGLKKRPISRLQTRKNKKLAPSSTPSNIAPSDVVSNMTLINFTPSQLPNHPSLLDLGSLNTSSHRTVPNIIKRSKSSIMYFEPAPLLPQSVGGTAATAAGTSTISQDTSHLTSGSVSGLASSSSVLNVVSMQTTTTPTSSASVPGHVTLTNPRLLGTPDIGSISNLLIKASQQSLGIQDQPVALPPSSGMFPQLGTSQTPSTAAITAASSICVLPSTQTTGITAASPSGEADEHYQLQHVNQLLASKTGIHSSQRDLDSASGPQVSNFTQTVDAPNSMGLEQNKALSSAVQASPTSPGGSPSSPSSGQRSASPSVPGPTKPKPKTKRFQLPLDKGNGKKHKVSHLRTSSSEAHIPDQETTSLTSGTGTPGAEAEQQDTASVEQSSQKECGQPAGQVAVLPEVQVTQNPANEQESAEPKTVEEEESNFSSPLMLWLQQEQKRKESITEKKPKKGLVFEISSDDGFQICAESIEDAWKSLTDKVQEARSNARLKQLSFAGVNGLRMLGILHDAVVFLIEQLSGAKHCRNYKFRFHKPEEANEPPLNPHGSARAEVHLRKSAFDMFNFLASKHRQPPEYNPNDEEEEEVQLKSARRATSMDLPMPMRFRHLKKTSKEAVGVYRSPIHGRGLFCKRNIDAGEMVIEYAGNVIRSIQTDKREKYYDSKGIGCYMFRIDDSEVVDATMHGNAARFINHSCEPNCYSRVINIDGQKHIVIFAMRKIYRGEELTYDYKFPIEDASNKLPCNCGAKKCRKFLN
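Purified MLL-CXXC (added from a 7 uM solution) was preincubated 5 min at ambient with pinned compounds in 50 mM Tris-HCl pH 7.5, 50 mM NaCl, 1 mM DTT, 0.05% BSA. Fluorescein-labeled HOX-A9 DNA (50 nM solution) followed, 30 min, then polarization read.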
Menin MLL FP FL: inhibitors of human menin-MLL interaction, wild-type MLL peptide. FP activity change, % at 61.4 µM. 290,000 tested, under 10 active. AID 1766. Fluorescence polarization, fluorescein-MLL peptide displacement from menin; active = well fitted curve in the direction sought with a large enough effect in the polarisation, not every such curve was filed as active; inconclusive = small, poorly fitted or top-dose-only effect, or effect the other way, or a change in a side signal; inactive = no such curve, though single readings can be large or run the other way; the % refers to the polarisation
p53 reactivation: restores transcriptional activity of mutant p53; 320,000 compounds, 0.063% hits; H1299 p53-A138V BP100-luciferase reporter, luminescence, 24 h; Potency, µM (series often up to 92.2 µM), actives largely listed as activators; active = well fitted activation curve with a large enough effect; inconclusive = small, poorly fitted or top-dose-only effect; inactive = no such curve, though single readings can be large or run the other way; also: nearly all actives have a fitted effect of over 45% in size
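p53-null H1299 cells stably carrying temperature-sensitive p53-A138V and a BP100-luciferase reporter were pinned with compounds (4-point, 1:5 series) and held 24 hrs at 37 deg C. Luminescence was read 10 min after detection reagent.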
ClpP mod: qHTS Assay for Activators of ClpP | ATP-dependent Clp protease proteolytic subunit (Bacillus subtilis (strain 168)), P80244 | purified B. subtilis ClpP, FRET peptide cleavage, 20 min | Potency, µM (series often up to 57.5 µM) | 340,000 compounds, 1.9% hits; active = well fitted falling curve with a large enough effect; inconclusive = small, poorly fitted or top-dose-only effect; inactive = no such curve, though single readings can be large or run the other way; also: the source files actives as falling curves though it sought activators and does not explain the sign; nearly all actives have a fitted effect of over 65% in size
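Purified B. subtilis ClpP, 10 microg/mL final in Tris/HCl pH8 with KCl, BSA, glycerol and Tween-20, cleaved an Abz/nitrotyrosine-quenched decapeptide. Fluorescence (ex 320, em 430) was read at 0 and 20 min at room temperature. Delta was normalized to 5.8 microM ADEP and DMSO/no-enzyme controls.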
Numbers stand for hits; 0 = inactive; ? = inconclusive; - = no result given; ! = not active in a repeat; [ ] = another dose, or the depositor's remark.

SMILES | Menin MLL FP TR | MLL CXXC-DNA inh | Menin MLL FP FL | p53 reactivation | ClpP mod
CC(=O)Nc1ccccc1-c1nc2ccccc2n(CC(=O)c2ccc(C)c(C)c2)c1=O | - | - | - | - | 0
CC(C)N(c1ccc(C=O)cc1)C(C)C | - | - | - | - | 0
COC(=O)c1sc2ccccc2c1-n1cccc1C(=O)C(=O)Nc1ccc(C)cc1 | 0 | 0 | 0 | 0 | 0
C/C(=N\NC(=S)NC1CCCCC1)c1ccccc1 | 0 | 0 | 0 | 25µM | 0
O=C1CCC[C@@H](C(C(=O)OCc2ccccc2)C(=O)OCc2ccccc2)C1 | 0[11.7 µM] | - | 0[11.7 µM] | - | -
Nc1nn2cc(-c3ccccc3)nc2c2ccccc12 | ? | 0 | 0 | ? | ?
COC(=O)c1ccc2nc(Nc3nc4c(F)cc(F)cc4s3)sc2c1 | ? | 0 | 0 | 0 | 32µM
Clc1ccc2c(SCC3CO3)c3ccccc3nc2c1 (stereo not given) | - | - | - | - | 32µM
Cc1ccc(S(=O)(=O)N2CCN(c3nc(-c4ccc(C)s4)nc4ccccc34)CC2)cc1 | - | - | - | - | 0
CCOC(=O)c1c(-c2ccc(C)cc2)cn2ccccc12 | ? | 0 | 0 | 0 | 12.6µM
CCOC(=O)C1CCN(C(=O)c2cc3cc4cc(OC)ccc4nc3o2)CC1 | 0 | 0 | 0 | ? | 18µM
O=C(Nc1nc2ccccc2s1)c1cc(-c2ccccc2)nn1-c1ccccc1 | 0 | 0 | 0 | ? | 28µM
Cc1ccc(S(=O)(=O)Cn2nnnc2C(c2ccccc2)N2CCN(c3ncccn3)CC2)cc1 (stereo not given) | 0 | 0 | 0 | 0 | 0
CC(C)C1N=C2c3ccccc3N=C(SCC(=O)NCCc3ccc(S(N)(=O)=O)cc3)N2C1=O (stereo not given) | 0 | 0 | 0 | 0 | 32µM
CCC(c1nnc(SCC(=O)Nc2cc(S(C)(=O)=O)ccc2Cl)n1Cc1ccccc1)N(C)C (stereo not given) | 0 | 0 | 0 | 0 | 32µM
OC1OC[C@@H](O)[C@@H](O)[C@@H]1O (stereo not given in full) | 0 | - | ? | - | -
COc1ccc2c(c1)-c1nc(NC(=O)c3ccccc3F)sc1CC2 | - | - | - | - | 35.5µM
O=C(c1cc(Cl)ccc1Cl)N1CCOCC1 | 0 | 0 | 0 | 0 | 0
O=C(Cn1c(=O)oc2cc(S(=O)(=O)N3CCCC3)ccc21)NC1CCCc2ccccc21 (stereo not given) | 32µM | 0 | 0 | 0 | 0
CC1CCn2c(nc3cc(C(=O)NCc4ccc(OC(C)C)cc4)ccc32)C1 (stereo not given) | - | - | - | - | 0
Cc1cc(NC(=O)CSc2nnc(-c3cccnc3)n2Cc2ccccc2)no1 | 0 | 0 | 0 | 0 | 3.2µM
N#CN=c1snc(-c2ccccc2Cl)n1-c1ccc(F)cc1 | - | - | - | - | 0
COc1ccc(CNc2nc(SCc3ccccc3Cl)nc3ccccc23)cc1 | - | - | - | - | 0
CSc1nc(SCC(=O)NCc2ccco2)c2c3c(sc2n1)COC(C)(C)C3 | 0 | 0 | 0 | 0 | 0
N#Cc1c(-c2cccs2)cc(C2CC2)nc1SCC(N)=O | - | 0 | 0 | 0 | 16µM
SMILES | Menin MLL FP TR | MLL CXXC-DNA inh | Menin MLL FP FL | p53 reactivation | ClpP mod
N#Cc1ccc(-c2ccc(OCC(=O)NCCc3ccccc3)cc2)cc1 | 0 | 0 | 0 | 0 | 32µM
COc1cc(C)c(NC(C)C(=O)c2c(C)[nH]c3ccccc23)cc1OC (stereo not given) | - | - | - | - | 0
c1ccc2nc3[nH]cnc3nc2c1 | 0 | 0 | 0 | 0 | 22µM
Fc1ccc(-c2cc(C(F)(F)F)nc(-n3cc(Cl)cn3)n2)cc1 | 0 | 0 | 0 | 0 | 0
Cc1ccn2c(Nc3ccc4c(c3)OCCO4)c(-c3ccc(Cl)s3)nc2c1 | - | - | - | - | 25µM
COc1nc(-c2ccccc2)ccc1-c1noc(-c2ccco2)n1 | 0 | 0 | 0 | ? | 32µM
O=C(NC1CCCCC1)c1cc(Cl)ccc1[N+](=O)[O-] | 0 | 0 | 0 | 0 | 28µM
Cc1cc(N2CCCC2)ccc1/C=C1/C(=O)N(C)C(=S)N1C | 22µM | ? | ? | 0 | -
COc1ccc(-n2ncc3c(NC(C)C)ncnc32)cc1 | 0 | 0 | 0 | 0 | 0
CCOC(=O)N1CCN(C(=O)CN2C(=O)/C(=C\c3cccc(OC)c3)SC2=S)CC1 | - | - | - | - | 0
COc1ccccc1CN1CC(C(=O)NC2(c3ccccc3)CC2)CCC1=O (stereo not given) | 0 | 0 | 0 | ? | 32µM
CCN(CC)Cc1c(O)ccc2c(=O)c(Oc3ccccc3OC)c(C)oc12 | - | 0 | 0 | 0 | 0
CCOC(=O)N1CCN(c2ncnc3c2[nH]c2ccc(OC)cc23)CC1 | 0 | 0 | 0 | 0 | 25µM
CCCN1CNc2c(c(=O)[nH]c(=S)n2CCc2cccc(C)c2C)C1 | - | - | - | - | 0
Cc1ccc(-n2c(=O)c3sccc3n(Cc3cc(=O)n4ccccc4n3)c2=O)cc1 | 0 | 0 | 0 | 0 | 31.6µM!
CC(C)NC(=O)c1cnc2sc(N3CCCCCC3)nn2c1=O | - | - | - | - | 16µM
CC1(C)C(=O)C2(CCCCC2)C(=O)OC1c1cccn1-c1ccc([N+](=O)[O-])cc1 (stereo not given) | 0 | 0 | 0 | 0 | 32µM
CC[C@H](C)[C@H](NC(=O)[C@H](CC(C)C)NC(=O)[C@H](CO)NC(=O)[C@H](CCC(=O)O)NC(=O)[C@H](CC(C)C)NC(=O)[C@H](Cc1ccc(O)cc1)NC(=O)[C@H](CCCCN)NC(=O)[C@H](CCCCN)NC(=O)[C@H](C)NC(=O)[C@H](CO)NC(=O)[C@H](CC(C)C)NC(=O)[C@H](CCC(N)=O)NC(=O)CNC(=O)[C@H](CC(C)C)NC(=O)[C@H](CC(C)C)NC(=O)[C@H](CCCNC(=N)N)NC(=O)[C@H](CO)NC(=O)[C@H](Cc1ccccc1)NC(=O)[C@H](CC(=O)O)NC(=O)[C@H](CO)NC(=O)[C@@H](NC(=O)[C@H](Cc1ccccc1)NC(=O)[C@@H](NC(=O)CNC(=O)[C@H](CC(=O)O)NC(=O)[C@H](C)NC(=O)[C@@H](N)Cc1cnc[nH]1)C(C)C)[C@@H](C)O)C(N)=O | 0 | - | 0 | - | -
C=C(C)COc1ccc(-c2nc(N)ncc2Oc2ccc(OC)cc2)c(O)c1 | ? | 0 | 0 | 0 | 25.1µM
COc1ccc2c(Cl)c(C(=O)NCCc3ccc(S(N)(=O)=O)cc3)sc2c1 | ? | 0 | 0 | - | 14µM
COc1ccc(C=C2c3ccccc3C(=O)c3ccccc32)cc1O | 0 | - | 0 | - | -
NS(=O)(=O)c1ccc(CCNC(=O)Cn2c(-c3cccs3)cc3ccccc32)cc1 | - | - | - | - | 35µM
COc1ccc(N2CCN(Cc3cc(=O)oc4cc(-c5ccccc5)c(O)cc34)CC2)cc1 | ? | 0 | 0 | 0 | 32µM
CCCc1cc(=O)oc2cc(C)cc(OCC(=O)NC3CC3)c12 | 0 | 0 | 0 | 0 | 0
Cc1cccc(NC(=S)NC(=O)c2cc(-c3ccccc3)nc3ccccc23)c1 | 35µM | 0 | 0 | 0 | 0
SMILES | Menin MLL FP TR | MLL CXXC-DNA inh | Menin MLL FP FL | p53 reactivation | ClpP mod
Cc1ccc(C)c(N2CCN(CCCNC(=O)Cn3c(-c4cccs4)cc4ccccc43)CC2)c1 | - | - | - | - | 28µM
O=C(c1cccc(NS(=O)(=O)c2ccc(F)c(F)c2)c1)N1CCN(C(c2ccccc2)c2ccccc2)CC1 | 0 | 0 | 0 | 0 | 32µM
CCOc1ccccc1CNC(=O)c1cc(-c2ccc(C)c(C)c2)nc2ccccc12 | - | - | - | - | 0
CN1CCc2c(c3cnc4cc(Cl)ccc4c3n2C)C1 | - | - | - | - | 0
COCCn1nnnc1C(C(C)C)N(Cc1cccnc1)Cc1cc2cc(OC)ccc2[nH]c1=O (stereo not given) | 0 | 0 | 0 | 0 | 25µM
CSCCC(NC(=O)c1cccc([N+](=O)[O-])c1)C(=O)OCC(=O)N1CCCC1=O (stereo not given) | - | - | - | 0 | 0
CC(=O)Nc1ccc(C(=O)Nc2nc(-c3cccnc3)cs2)cc1 | 0 | 0 | 0 | 0 | 11.2µM
CCCCn1c(=O)n(C)c(=O)c2c(C(F)(F)F)cc(-c3ccncc3)nc21 | 0 | 0 | 0 | 0 | ?
CN(CC(=O)O)c1ccc(C=O)cc1 | - | - | - | - | 0
CC(C)C[C@H](NC(=O)[C@H](Cc1ccccc1)NC(=O)[C@H](Cc1ccccc1)NC(=O)[C@@H](N)CO)C(=O)N[C@@H](CCCN=C(N)N)C(=O)N[C@@H](CC(N)=O)C(=O)O | 0 | - | 0 | - | -
O=C(NN1CCOCC1)c1cc(-c2ccccc2)nc2ccccc12 | 0 | 0 | 0 | 0 | 0

Source: PubChem BioAssay
